In all, about 3,400 compounds went through this assay and about 840 (25%) were called active. About 11% were inconclusive and are not listed. The list is a sample of the results. Potency and affinity values are given separately. Values without a mark were called inactive.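 Rule for the calls: active = fitted half-maximal concentration of signal decrease at or below twice the sample's top tested concentration; inconclusive = flat curve between -70 and -30 percent, or poor fit; inactive = flat within 30 percent, signal rise, or potency above limit.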
Test: inhibitors of Toxoplasma growth in IFN-γ-primed HeLa – cell-based, ME49Luc, luciferase, 72 h, dose response (AID 1259418)
Conditions: T. gondii ME49Luc in IFN-y HeLa, stronger effect = lower value, -100% = high-dose IFN-γ control wells; at 19.5 µM unless noted

In order of rising max activity:
1. O=C(NCCc1csc(-c2ccccc2)n1)[C@H]1CCCN1C(=O)c1ccc(Br)cc1  -11% [at 0.16 µM]
2. O=C(NCCc1csc(-c2ccccc2)n1)[C@H]1CCCN1C(=O)c1ccc(F)cc1  -10.4% [at 0.16 µM]
3. Cc1nc(CCNC(=O)[C@H]2CCCN2C(=O)c2ccc(F)cc2)cs1  -9.63% [at 0.16 µM]
4. CCN1C(=O)CCc2cc(NC(=O)c3cccc(C#N)c3)ccc21  -7.75% [at 0.16 µM]
5. CCc1ccc(CNc2nc(-c3ccc(OC)cc3)nc3ccccc23)cc1  -7.47% [at 0.16 µM]
6. COc1ccccc1CNC(=O)CCC1N=C2c3ccccc3N=C(SCc3cc(=O)n4ccccc4n3)N2C1=O (configuration not stated)  -7.46% [at 0.16 µM]
7. CCc1ccc2c(c1)cc(S(=O)(=O)c1ccccc1)c(=O)n2CC(=O)N1CCCCC1  9.02% [at 0.16 µM]
8. COc1ccc(-c2nc3c(s2)CN(S(=O)(=O)c2cccs2)CC3)cc1  12.1% [at 0.16 µM]
9. COc1ccccc1CNC(=O)CCC1N=C2c3ccccc3N=C(SCc3ccc(F)cc3)N2C1=O (configuration not stated)  14.5% [at 0.16 µM]
10. Cc1ccc(C)c(-c2coc(-c3ccc(NC(=O)Nc4cc(F)ccc4F)cc3)n2)c1  18.4% [at 0.16 µM]
11. Cc1nc(CCNC(=O)[C@H]2CCCN2C(=O)c2cccc(Br)c2)cs1  23.4% [at 0.16 µM]
12. O=C(CCC1N=C2c3ccccc3N=C(SCc3ccccc3F)N2C1=O)NCCc1ccccc1 (configuration not stated)  25.3% [at 0.16 µM]

In order of rising max activity:
1. Cc1ccc(CSC2=Nc3ccccc3C3=NC(CCC(=O)NC4CCCCC4)C(=O)N23)cc1 (configuration not stated)  -23.8%
2. Cc1ccc(C)c(-c2coc(-c3ccc(NC(=O)COc4ccccc4C)cc3)n2)c1  -11.5%
3. CCc1ccc2c(c1)cc(S(=O)(=O)c1ccccc1)c(=O)n2CC(=O)NC(C)CC (configuration not stated)  -8.4%
4. CCOc1cc(C(=O)Nc2ccc3c(c2)CCC(=O)N3)cc(OCC)c1OCC  7.32%
5. O=C(CC1N=C2c3ccccc3N=C(SCc3cc(=O)n4cc(Cl)ccc4n3)N2C1=O)NCc1ccccc1 (configuration not stated)  8.94%
6. Cc1oc(-c2ccccc2)nc1Cn1nnc(-c2nc(-c3cccc(F)c3)no2)c1C  9.95%
7. O=C(CCC1N=C2c3ccccc3N=C(SCc3cccc(F)c3)N2C1=O)NCc1ccco1 (configuration not stated)  10.2%
8. Cc1ccc(-c2coc(-c3ccc(NC(=O)c4ccco4)cc3)n2)c(C)c1  11.6%
9. Cc1ccccc1C(=O)N1CCC(N2CCOCC2)CC1C(=O)O (configuration not stated)  15.5%
10. CCc1c(C)sc2c1CCN(Cc1nc(-c3ccc(OC)cc3OC)oc1C)C2c1ccccc1 (configuration not stated)  15.7%
11. NC(=O)C1(N2CCCCC2)CCN(c2ccc(NC(=O)c3ccc(Cl)cc3)cc2C(=O)O)CC1  20.8%
12. CC(c1cc2ccccc2s1)N(O)C(N)=O (configuration not stated)  22.5%
13. N#Cc1cccc(C(=O)N2CCC3C2CC(=O)N3Cc2ccncc2)c1 (configuration not stated)  25.6%
14. Cc1ccc(-c2coc(-c3ccc(NC(=O)CC(C)C)cc3)n2)cc1  33%
15. Cc1cc(C)n(C)c(=O)c1C(=O)N1CCOC(C(F)(F)F)C1 (configuration not stated)  34.4%
16. CCc1nc(OCC(=O)Nc2cccc(C)c2C)c2ccccc2n1  34.5%
17. CCOC(=O)CSC1=Nc2ccccc2C2=NC(CCC(=O)NCc3ccccc3)C(=O)N12 (configuration not stated)  43.1%
18. COc1cc(NC(=O)Nc2ccc(-c3nc(-c4ccccc4)co3)cc2)cc(OC)c1OC  43.1%
19. C/C=C/c1ccc(C2[C@H]3CNC[C@@H]2N3S(=O)(=O)c2cccc(F)c2)cc1 (some centres not stated)  51.2%
20. O=C(Nc1ccc(-c2nc(-c3ccccc3)co2)cc1)Nc1ccc(F)cc1F  65.6%
21. COc1ccc(NC(=O)Nc2ccc(-c3nc(-c4ccccc4)co3)cc2)cc1OC  91.2%

In order of falling max activity:
1. COCCCN1CCc2nc(SCc3nc(-c4cccc(Cl)c4)oc3C)[nH]c(=O)c2C1  33.5% [at 0.35 µM]
2. N#CCSC1=Nc2ccccc2C2=NC(CCC(=O)NCc3ccc(F)cc3)C(=O)N12 (configuration not stated)  22.5% [at 0.35 µM]
3. CC(C)c1cc(C2CCCN2C(=O)c2cc(C(F)(F)F)nn2C)on1 (configuration not stated)  9.25% [at 0.35 µM]
4. COc1ccc(NC(=O)Nc2ccc(-c3nc(-c4cccc(Br)c4)co3)cc2)cc1OC  8.18% [at 0.35 µM]
5. COc1ccc2c(c1)NC1(CCN(C(=O)Cc3ccccc3)CC1)c1cccn1-2  5.44% [at 0.35 µM]
6. CCN1C(=O)CCc2cc(NC(=O)Cc3cccs3)ccc21  -9.98% [at 0.35 µM]
7. COc1ccc(CNC(=O)CCC2N=C3c4ccccc4N=C(SCc4ccccc4F)N3C2=O)cc1 (configuration not stated)  -23.7% [at 0.35 µM]
8. Clc1ccc(-c2nc(NCc3cccnc3)c3ccccc3n2)cc1  -32.4% [at 0.35 µM]

In order of falling max activity:
1. Cc1ccc(-n2ncc3c(NC4CCCCCCCCCCC4)ncnc32)c(C)c1  53.2% [at 10 µM]
2. CCN(C)C(=O)c1cnc(-c2noc3cc(N4CCCCC4)ccc23)s1  35.7% [at 10 µM]
3. CCC(=O)N1CC(=O)N2[C@@H](CO)[C@@H](c3ccc(C#CCC(C)C)cc3)[C@@H]2C1  22.8% [at 10 µM]
4. CCC(=O)N1CC(=O)N2[C@@H](CO)[C@H](c3ccc(C#CCC(C)C)cc3)[C@@H]2C1  20.4% [at 10 µM]
5. CC(C)CC#Cc1ccc([C@H]2[C@@H](CO)N3C(=O)CN(C(=O)c4cccc(F)c4)C[C@@H]23)cc1  19.1% [at 10 µM]
6. O=C(NCC1CC1)C1CN(C(=O)c2ccoc2)CC12CCOCC2 (configuration not stated)  17.9% [at 10 µM]
7. Cc1ccc(-c2coc(-c3ccc(NC(=O)CC(C)C)cc3)n2)c(C)c1  14.2% [at 10 µM]
8. Oc1[nH]c2ccccc2c1N=Nc1nc(Nc2ccccc2)nc(N2CCOCC2)n1  12.6% [at 10 µM]
9. O=S(=O)(c1cccs1)N1CCCCN2[C@H](C1)[C@@H](c1ccc(/C=C/c3ccccc3)cc1)[C@@H]2CO  11.8% [at 10 µM]
10. CCc1c(C)sc2c1CCN(Cc1nc(-c3ccccc3Cl)oc1C)C2c1ccccc1 (configuration not stated)  11.5% [at 10 µM]
11. O=C(Cc1cccc(F)c1)N1CCC2(CC1)Nc1ccccc1-n1cccc12  9.66% [at 10 µM]
12. CCC(=O)N1CC(=O)N2[C@H](CO)[C@H](c3ccc(C#CCC(C)C)cc3)[C@H]2C1  9.28% [at 10 µM]
13. Cc1ccc(-c2nc(Cn3nnc(-c4nc(-c5ccncc5)no4)c3C)c(C)o2)cc1  8.58% [at 10 µM]
14. Cc1ccc2c(c1)cc(S(=O)(=O)c1ccccc1)c(=O)n2CC(=O)NCc1ccc(F)cc1  3.98% [at 10 µM]
15. N#C[C@@H]1[C@@H](c2ccc(C#Cc3cccnc3)cc2)[C@@H](CO)N1C(=O)NC1CCCCC1  -10.3% [at 10 µM]
16. COc1ccc(-c2nc(Cn3nnc(-c4nc(-c5ccc(Cl)c(F)c5)no4)c3C)c(C)o2)cc1  -11.8% [at 10 µM]
17. COCC(=O)N1[C@H](C#N)[C@H](c2ccc(C#Cc3ccccc3F)cc2)[C@H]1CO  -13.1% [at 10 µM]
18. CCN(CC)Cc1cn2c(n1)CN(C(=O)c1cnc(C)cn1)CC2  -25.1% [at 10 µM]

In order of falling max activity:
1. CCc1c(C)sc2c1CCN(Cc1nc(-c3ccccc3C)oc1C)C2c1ccccc1 (configuration not stated)  25.6% [at 5 µM]
2. O=C(c1cccc(F)c1)N1CC(=O)N2[C@@H](CO)[C@H](c3ccc(/C=C/c4ccccc4)cc3)[C@@H]2C1  14.7% [at 5 µM]
3. CN1CCCN(C(=O)c2cc3c(c4ccccc4n3CC3CC3)n2S(C)(=O)=O)CC1  11.9% [at 5 µM]
4. CCN1C(=O)CCCC12CCCN(C(=O)c1ccc3ncccc3c1)C2 (configuration not stated)  -6.92% [at 5 µM]

In order of falling max activity:
1. COc1ccccc1NC(=O)N1CCN(Cc2nc(-c3cccc(Cl)c3)oc2C)CC1  15.9% [at 1.35 µM]
2. O=C(CCC1N=C2c3ccccc3N=C(SCc3ccccc3F)N2C1=O)NCc1ccc(F)cc1 (configuration not stated)  12.5% [at 1.35 µM]
3. O=C(CC1N=C2c3ccccc3N=C(SCc3cccc(F)c3)N2C1=O)NCc1ccccc1 (configuration not stated)  -15% [at 1.35 µM]
4. COc1ccc(NC(=O)CN2CCC3(CC2)N=C(c2ccc(F)cc2)C(=O)N3)cc1  -27.9% [at 1.35 µM]

In order of falling max activity:
1. CCOC(=O)CSC1=Nc2ccccc2C2=NC(CCC(=O)NCc3ccc(F)cc3)C(=O)N12 (configuration not stated)  24.5% [at 2.6 µM]
2. CCOc1ccc(-c2nc(CSc3nc4c(c(=O)[nH]3)CN(C(C)C)CC4)c(C)o2)cc1OC  21% [at 2.6 µM]
3. Cc1ccc(-c2coc(-c3ccc(NC(=O)Nc4ccc(C)c(C)c4)cc3)n2)cc1  12% [at 2.6 µM]
4. O=C(CCC1N=C2c3ccccc3N=C(SCc3cccc(F)c3)N2C1=O)NC1CCCCC1 (configuration not stated)  -18.1% [at 2.6 µM]

`COc1ccc(CNC(=O)CCC2N=C3c4ccccc4N=C(SCc4ccc(Cl)cc4)N3C2=O)cc1` (configuration not stated) showed a max activity of -5.19% [at 0.68 µM].

From PubChem BioAssay AID1259418 (Broad Institute, 2018)
